# Data reported in the supplement of paper PMC12494721.
# Structures can show the parent of a compound that is named as a salt.
# Columns and labels:
# Details in all cases: incubation time: 27 h, anaerobic, 37 °C;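 for the amine columns active = adjusted P below 0.05 in both replicates with a change the same way and a mean fold change under 0.8 or over 1.25; inactive = the rest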
# [1] = system: Clostridium sporogenes DSM 1664; assay: growth (OD595) fold change vs plate DMSO controls (fold change (ratio)); higher = more growth
# In short: (§1)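 To obtain OD, 595 nm absorbance readings were blank-subtracted, corrected for compound background using 20 µM compound solutions in water, and multiplied by a calibration factor of 5. They came from 96-well mGAM cultures grown anaerobically for 27 h at 37 °C and shaken before reading. Growth is the fold change relative to the median of plate DMSO controls. Two biological replicates were averaged, and fold changes above 1.5 were set to NA.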
# Escherichia coli IAI1 [2] = assay: as above
# In short: as §1
# [3] = system: Klebsiella aerogenes DSM 30053; assay: as above
# In short: as §1
# [4] = system: Ruminococcus gnavus DSM 108212; assay: as above
# In short: as §1
# [5] = system: Klebsiella aerogenes DSM 30053; assay: fold change of Histamine concentration vs plate DMSO controls (fold change (ratio)); higher = more amine produced, active = hit call of the paper (significant change in both replicates, either direction)
# In short: (§2)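 Amine values are fold changes relative to DMSO-only wells on the same plate. They derive from 27 h, 37 °C anaerobic mGAM cultures of four gut bacterial strains in 80 µL wells, dosed at 20 µM final, or 50 µM final for sweeteners. Extraction of the whole culture, LC–triple-quadrupole MS in dynamic MRM mode, external calibration curves and within-batch drift correction were used, with 2 biological replicates averaged.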
# [6] = system: Clostridium sporogenes DSM 1664; assay: fold change of Tryptamine concentration vs plate DMSO controls (fold change (ratio)); higher = more amine produced, active = hit call of the paper (significant change in both replicates, either direction)
# In short: as §2
# [7] = system: Ruminococcus gnavus DSM 108212; assay: as above
# In short: as §2
# Escherichia coli IAI1 [8] = assay: fold change of Putrescine concentration vs plate DMSO controls (fold change (ratio)); higher = more amine produced, active = hit call of the paper (significant change in both replicates, either direction)
# In short: as §2
# [9] = system: Klebsiella aerogenes DSM 30053; assay: as above
# In short: as §2
# Escherichia coli IAI1 [10] = assay: fold change of Cadaverine concentration vs plate DMSO controls (fold change (ratio)); higher = more amine produced, active = hit call of the paper (significant change in both replicates, either direction)
# In short: as §2
# [11] = system: Klebsiella aerogenes DSM 30053; assay: as above
# In short: as §2
# [12] = system: Ruminococcus gnavus DSM 108212; assay: fold change of 2-Phenylethylamine concentration vs plate DMSO controls (fold change (ratio)); higher = more amine produced, active = hit call of the paper (significant change in both replicates, either direction)
# In short: as §2
Compound,growth [1],growth (Escherichia coli IAI1 [2]),growth [3],growth [4],fold change of Histamine concentration [5],fold change of Tryptamine concentration [6],fold change of Tryptamine concentration [7],fold change of Putrescine concentration (Escherichia coli IAI1 [8]),fold change of Putrescine concentration [9],fold change of Cadaverine concentration (Escherichia coli IAI1 [10]),fold change of Cadaverine concentration [11],fold change of 2-Phenylethylamine concentration [12]
CNCC[C@@H](Oc1cccc2ccccc12)c1cccs1 [(R)-Duloxetine hydrochloride] (20 µM),1.03,1.07,0.994,0.9,1.01 (inactive),0.986 (inactive),0.979 (inactive),1.04 (inactive),0.994 (inactive),0.952 (inactive),0.986 (inactive),1.02 (inactive)
N=c1nc(N2CCCCC2)cc(N)n1O [Minoxidil] (20 µM),0.888,0.963,1.03,0.722,0.98 (inactive),0.937 (inactive),1.01 (inactive),0.982 (inactive),0.987 (inactive),0.995 (inactive),1.01 (inactive),1.05 (inactive)
CC(C)NNC(=O)c1ccncc1 [Iproniazide phosphate] (20 µM),1.05,1.13,1.09,1.06,0.977 (inactive),1.06 (inactive),1 (inactive),1.13 (inactive),1.01 (inactive),0.987 (inactive),1 (inactive),0.994 (inactive)
CC(Oc1c(Cl)cccc1Cl)C1=NCCN1 (stereo unspecified) [Lofexidine] (20 µM),1.07,1.09,1.06,1.04,0.922 (inactive),0.975 (inactive),1.03 (inactive),1.04 (inactive),0.993 (inactive),1.01 (inactive),1.01 (inactive),1.01 (inactive)
O=C(O)COc1nn(Cc2ccccc2)c2ccccc12 [Bendazac] (20 µM),1.19,1.05,1.05,1.02,0.954 (inactive),0.948 (inactive),0.986 (inactive),0.975 (inactive),1 (inactive),0.973 (inactive),1 (inactive),0.993 (inactive)
C[C@]12CCC(=O)C=C1CC[C@@H]1[C@@H]2[C@@H](O)C[C@@]2(C)[C@H]1CC[C@]2(O)C(=O)CO [Hydrocortisone] (20 µM),0.958,1.03,0.985,1.03,1.04 (inactive),1.06 (inactive),1.01 (inactive),1.04 (inactive),1 (inactive),1.03 (inactive),1 (inactive),0.975 (inactive)
CNC(C)CCC=C(C)C (stereo unspecified) [Isometheptene mucate] (20 µM),0.966,0.977,1.01,1.24,1.09 (inactive),0.944 (inactive),1.01 (inactive),0.979 (inactive),1.04 (inactive),1.01 (inactive),1.02 (inactive),0.954 (inactive)
CCCc1nn(C)c2c(=O)[nH]c(-c3cc(S(=O)(=O)N4CCN(C)CC4)ccc3OCC)nc12 [Sildenafil] (20 µM),1.23,1.01,1.02,1.14,0.993 (inactive),1.06 (inactive),1.15 (inactive),0.921 (inactive),0.98 (inactive),0.87 (inactive),1.04 (inactive),1.24 (inactive)
NC(CO)C(=O)NNCc1ccc(O)c(O)c1O (stereo unspecified) [Benserazide hydrochloride] (20 µM),0.879,1.06,0.985,0.988,1.08 (inactive),0.965 (inactive),1.03 (inactive),1.19 (inactive),1.03 (inactive),0.994 (inactive),0.991 (inactive),1.03 (inactive)
CC(=O)N(CC(C)C(=O)O)c1c(I)cc(I)c(N)c1I (stereo unspecified) [Iocetamic acid] (20 µM),0.863,1.01,0.986,0.975,1.04 (inactive),1.05 (inactive),0.971 (inactive),1.09 (inactive),1 (inactive),0.988 (inactive),0.987 (inactive),0.924 (inactive)
O=c1[nH]cnc2c1ncn2[C@H]1CC[C@@H](CO)O1 [Didanosine] (20 µM),1.07,1.03,1.03,1.08,0.958 (inactive),0.992 (inactive),1.15 (inactive),1.14 (inactive),1.08 (inactive),1.69 (active),1.03 (inactive),1.16 (inactive)
COc1cc2ncnc(Nc3ccc(F)c(Cl)c3)c2cc1OCCCN1CCOCC1 [Gefitinib] (20 µM),1.1,1.04,0.991,1.18,0.983 (inactive),1.06 (inactive),0.993 (inactive),1.14 (inactive),0.997 (inactive),1.02 (inactive),1.02 (inactive),1.1 (inactive)
Cc1ccnc2c1NC(=O)c1cccnc1N2C1CC1 [Nevirapine] (20 µM),0.962,0.959,1.01,0.868,0.914 (inactive),1 (inactive),1.12 (inactive),0.955 (inactive),1.02 (inactive),1.02 (inactive),1.01 (inactive),1.12 (inactive)
OC[C@H](O)C(O)[C@@H](O)CO [L-Arabinitol] (50 µM),1.11,0.995,0.979,0.985,1 (inactive),0.956 (inactive),0.939 (inactive),1.06 (inactive),1.02 (inactive),0.981 (inactive),0.984 (inactive),0.908 (inactive)
COc1cc([C@@H]2c3cc4c(cc3[C@@H](O[C@@H]3O[C@@H]5CO[C@@H](C)O[C@H]5[C@H](O)[C@H]3O)[C@H]3COC(=O)[C@H]23)OCO4)cc(OC)c1O [Etoposide] (20 µM),0.285,1.05,1.2,0.101,0.858 (inactive),0.403 (active),0.248 (active),1.08 (inactive),0.982 (inactive),0.966 (inactive),1.03 (inactive),0.236 (active)
CCCC(=O)Nc1ncnc2c1ncn2[C@@H]1O[C@@H]2COP(=O)(O)O[C@H]2[C@H]1OC(=O)CCC [Bucladesine sodium salt] (20 µM),0.934,1.16,1.04,0.964,0.931 (inactive),0.976 (inactive),0.984 (inactive),1.06 (inactive),0.983 (inactive),1 (inactive),1.01 (inactive),0.975 (inactive)
Cc1nc2ccccn2c(=O)c1CCN1CCC(C(=O)c2ccc(F)cc2)CC1 [Pirenperone] (20 µM),0.963,1.01,1.01,1.05,1.06 (inactive),0.996 (inactive),0.997 (inactive),0.995 (inactive),1.01 (inactive),1.03 (inactive),0.983 (inactive),0.969 (inactive)
CCN1CCN(Cc2ccc(Nc3ncc(F)c(-c4cc(F)c5nc(C)n(C(C)C)c5c4)n3)nc2)CC1 [Abemaciclib] (20 µM),0.975,1,1.04,1.19,1.02 (inactive),1 (inactive),1 (inactive),0.983 (inactive),1.01 (inactive),1.03 (inactive),0.993 (inactive),1.02 (inactive)
"CC(C)NC[C@H](O)COc1ccc(CC(N)=O)cc1 [(S,-) Atenolol] (20 µM)",0,0.913,1.01,0.825,1.04 (inactive),0.0316 (active),0.944 (inactive),0.847 (inactive),1.03 (inactive),0.954 (inactive),1.02 (inactive),0.909 (inactive)
Cc1onc(-c2c(Cl)cccc2Cl)c1C(=O)N[C@@H]1C(=O)N2[C@@H]1SC(C)(C)[C@@H]2C(=O)O [Dicloxacillin sodium salt hydrate] (20 µM),0.000771,0.996,0.975,0.165,1.01 (inactive),0.0119 (active),0.05 (active),0.979 (inactive),1.01 (inactive),1.03 (inactive),0.994 (inactive),0.0548 (active)
CC(=O)OCC(=O)[C@@]1(O)CC[C@H]2[C@@H]3CCC4=CC(=O)CC[C@]4(C)[C@@]3(F)[C@@H](O)C[C@@]21C [Fludrocortisone acetate] (20 µM),0.949,1.09,1.03,1.06,1.01 (inactive),1 (inactive),1.01 (inactive),1.09 (inactive),1 (inactive),1.02 (inactive),1 (inactive),0.966 (inactive)
CN(C)CCCOc1nn(Cc2ccccc2)c2ccccc12 [Benzydamine hydrochloride] (20 µM),1.1,0.95,0.978,1.04,1.05 (inactive),0.95 (inactive),0.986 (inactive),0.983 (inactive),1.03 (inactive),0.967 (inactive),1.01 (inactive),0.92 (inactive)
C#Cc1cccc(Nc2ncnc3cc(OCCOC)c(OCCOC)cc23)c1 [Erlotinib] (20 µM),0.903,0.969,1.01,0.842,1.05 (inactive),1 (inactive),1.02 (inactive),0.987 (inactive),1.04 (inactive),1.02 (inactive),1.01 (inactive),1.05 (inactive)
